The text below walks through data of PubChem BioAssay AID2546 (National Center for Advancing Translational Sciences (NCATS), 2010).

Hit rate of the full screen: of about 310,000 compounds, about 11,000 (3.5%) were called active. About 8% were inconclusive and are not listed. What follows is part of a selection rich in actives, with near analogues and random picks from the rest. Where a call stands in place of a potency, no number is given. Values without a mark were called inactive. Calls follow the shape of the dose curve; as a rule, active = well fitted inhibition curve with a large enough effect; inconclusive = small, poorly fitted or top-dose-only effect, or effect the other way; inactive = flat fitted curve, though single readings scatter.
Potency is read from the fitted curve at half-maximal effect.

This assay in a line: VP16 counterscreen qHTS for inhibitors of ROR gamma transcriptional activity.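 Also: Gal4-VP16 expression switched on by copper sulfate through the metallothionein promoter; nearly all actives have a fitted effect of over 50% in size.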 Conditions: Drosophila S2 Gal4-VP16 UAS-luciferase, luminescence, 20 h; series mostly up to 53.6 µM. For orientation: The purpose of a counterscreen is to sort out artefacts and off-target activity.
With `O=C(Cc1cccs1)Nc1nnc(C2CC2)s1`, the Potency result was “inactive”. As for `Cc1c(C(=O)NC2CCCCC2)oc2ccccc12`, the Potency result is “inactive”. In the case of `CCCn1c2ccccc2c2cnn(CC(=O)NCCCN3CCCCC3CC)c(=O)c21` (centres undefined), the Potency entry is “inactive”. As to `COc1ccccc1CCNC(=O)c1c(C)nn(CC(C)C)c1Cl`, the Potency result was “inactive”. Regarding `CC(=O)c1ccc(N2CCN(CC(=O)Nc3ccccc3N3CCOCC3)CC2)cc1`, the activity, negative = inhibition was -11.4% [at 10 µM]. For `Cc1ccc(CNC(=O)CCS(=O)(=O)c2ccc3c(c2)CC(C)N3C(=O)C2CC2)o1` (centres undefined), the Potency result was “inactive”. For the molecule `Cc1cc(-c2nnc(SCC(=O)Nc3ccc(S(N)(=O)=O)cc3)n2N)n[nH]1`, the Potency result was “inactive”.

Consider `Cc1ccc2c(cnn2C(=O)CCC(=O)NC2CCCC2)c1`, for which the Potency entry is “inactive”. With `CCOc1ccc2nc(NC(=O)CSc3nc4c(c(=O)n(C)c(=O)n4C)n3CC)sc2c1`, the Potency result is “inactive”. On to `O=C(CCNS(=O)(=O)c1cccs1)N1CCN(c2ccc(F)cc2)CC1`, for which the Potency entry was “inactive”.

Consider `NCCCCCC(=O)N/N=C/c1ccc2nccnc2c1`, for which the Potency entry was “inactive”. On the same count and under the same terms, the result for `Cc1nc2sc(C(c3ccco3)N3CCOCC3)c(O)n2n1` (centres undefined) reads “inactive”. `CCCOc1ccc(-c2nc(N)n[nH]2)cc1`: the Potency result was “inactive”. The same measure, in the same setting: the result for `CC(NC(=S)Nc1ccccc1)C1COc2ccccc2O1` (centres undefined) reads 5.01 µM (active); that for `CSC(=S)N/N=C/c1c[nH]c2ccccc12`, 0.891 µM (active).

Consider `O=C(Nc1nc2ccc([N+](=O)[O-])cc2s1)c1ccc(S(=O)(=O)N2CCCc3ccccc32)cc1`, for which the Potency was 3.98 µM (active). On the same count and under the same terms, the result for `COc1ccc(CNc2nccs2)cc1` reads “inactive”; that for `Cc1ccc(S(=O)(=O)NCc2ccc(C(=O)NC3CCC(C)CC3)cc2)cc1` (centres undefined), “inactive”; that for `O=S(=O)(Cc1cc(Cl)nc(-c2cccnc2)n1)c1ccccc1`, “inactive”. As for `CCCCN1C(=S)NC[C@@H]1C(C)CC` (some centres undefined), the Potency was 10 µM (active). The same measure, in the same setting: the result for `COc1ccc(N(Cc2ccc(N(C)C)cc2)C(=O)c2ccc(S(C)(=O)=O)cc2)cc1` reads “inactive”; that for `COc1cc(N=Cc2c(O)c3ccccc3oc2=O)c(OC)cc1Cl`, “inactive”. On to `COc1ccc(C(=O)NC2CCN(C(=S)NCCc3ccccc3)CC2)cc1`, for which the Potency result was “inactive”. For `Cc1ccc(S(=O)(=O)c2ccc(Oc3ccccc3)cc2)cc1`, the Potency entry was “inactive”. `COc1ccc(NC(=O)c2sc3nc(C)nc(N4CCN(c5ccccn5)CC4)c3c2C)c(OC)c1`: the Potency result is “inactive”.

Regarding `FC(F)(F)Oc1ccc(NC(=S)NCc2ccccc2)cc1`, the Potency was 11.2 µM (active). Same read-out and setting: the result for `CN(C)Cc1c(O)ccc2c(=O)c(-c3ccccc3Cl)coc12` reads “inactive”; that for `CC(C)(c1ccccc1)c1ccc(OCCN2CCCC2)cc1`, “inactive”; that for `CCOCCCN1C(=O)C2C(C(=O)Nc3ccc(OCC)cc3)C3C=CC2(O3)C1C(=O)NC1CCCCC1` (centres undefined), “inactive”.
